# Source: PubChem BioAssay (NCATS)
# Values joined by “and” are separate entries in the source; they are usually repeats but may differ in a detail not shown here. Equal values may be shown once. Results filed as inconclusive are left out. Entries that show only a call come without a potency. Some compounds were tested as several samples or in several runs, with calls that do not always agree. Active and inactive are the calls of the source. Unless noted, the call rests on the fitted dose curve; in most records, active means well fitted curve in the direction sought with a large enough effect; inconclusive means small, poorly fitted or top-dose-only effect, or another doubt; inactive means no such curve, though single readings can be large; an effect the other way counts as inactive or inconclusive.
# Experiments:
# [1] = target: Guanine nucleotide-binding protein G(i) subunit alpha-1 (Homo sapiens) (UniProt P63096); assay: qHTS Assay for Inhibitors of RGS12 GoLoco Motif Activity (Green Fluorophore) (AID 879);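 further: negative values mean loss of peptide binding seen as reduced polarization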
# Guanine nucleotide-binding protein G(i) subunit alpha-1 (Homo sapiens), sequence (P63096 whole entry, looked up): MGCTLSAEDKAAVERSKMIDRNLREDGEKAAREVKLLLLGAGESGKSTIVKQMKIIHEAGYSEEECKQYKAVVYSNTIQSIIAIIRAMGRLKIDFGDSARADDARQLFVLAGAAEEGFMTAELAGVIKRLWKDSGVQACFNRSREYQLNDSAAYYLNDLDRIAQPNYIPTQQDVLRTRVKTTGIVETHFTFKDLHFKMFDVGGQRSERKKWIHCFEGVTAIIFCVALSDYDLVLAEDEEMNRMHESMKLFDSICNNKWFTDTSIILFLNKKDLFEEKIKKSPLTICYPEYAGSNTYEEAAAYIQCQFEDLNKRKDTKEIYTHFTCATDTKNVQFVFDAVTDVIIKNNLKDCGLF
# In short: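 Fluorescence polarization assay: 50 nM Gαi1 with 10 nM FITC-labeled RGS12 GoLoco peptide in 10 mM Tris pH 7.5, 150 mM NaCl, 0.1 mM GDP, 0.05% NP40, 10 min at room temperature with compound.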
# [2] = target: Pyruvate kinase (Leishmania mexicana) (UniProt Q27686); assay: qHTS Validation Assay for Inhibitors of Leishmania Mexicana Pyruvate Kinase (AID 945)
# Pyruvate kinase (Leishmania mexicana), sequence (Q27686 2-499 E452W): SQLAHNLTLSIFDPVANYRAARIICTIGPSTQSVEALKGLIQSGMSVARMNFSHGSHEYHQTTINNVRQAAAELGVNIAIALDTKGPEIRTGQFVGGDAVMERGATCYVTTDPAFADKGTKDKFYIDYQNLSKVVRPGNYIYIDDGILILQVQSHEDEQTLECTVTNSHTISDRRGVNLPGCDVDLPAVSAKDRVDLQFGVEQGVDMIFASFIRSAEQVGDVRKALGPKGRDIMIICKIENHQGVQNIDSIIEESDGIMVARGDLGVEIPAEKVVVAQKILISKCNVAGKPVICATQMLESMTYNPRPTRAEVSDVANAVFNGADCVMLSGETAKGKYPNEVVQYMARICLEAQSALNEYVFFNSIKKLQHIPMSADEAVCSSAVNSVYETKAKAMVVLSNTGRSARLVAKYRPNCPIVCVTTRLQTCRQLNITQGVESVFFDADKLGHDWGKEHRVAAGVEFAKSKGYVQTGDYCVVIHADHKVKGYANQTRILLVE
# In short: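 An endpoint luciferase assay: 0.2 nM LmPYK E451W turns over 0.5 mM PEP with 0.1 mM ADP for 1 h at room temperature, pH 7.2, before PKLight addition. Values are normalized to DMSO-only wells.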
# [3] = target: Cytochrome P450 3A4 (Homo sapiens) (UniProt P08684); assay: qHTS Assay for Inhibitors and Substrates of Cytochrome P450 3A4 (AID 884); further: series mostly up to about 57 µM; nearly all actives have a fitted effect of over 50% in size
# Cytochrome P450 3A4 (Homo sapiens), sequence (P08684 whole entry, looked up): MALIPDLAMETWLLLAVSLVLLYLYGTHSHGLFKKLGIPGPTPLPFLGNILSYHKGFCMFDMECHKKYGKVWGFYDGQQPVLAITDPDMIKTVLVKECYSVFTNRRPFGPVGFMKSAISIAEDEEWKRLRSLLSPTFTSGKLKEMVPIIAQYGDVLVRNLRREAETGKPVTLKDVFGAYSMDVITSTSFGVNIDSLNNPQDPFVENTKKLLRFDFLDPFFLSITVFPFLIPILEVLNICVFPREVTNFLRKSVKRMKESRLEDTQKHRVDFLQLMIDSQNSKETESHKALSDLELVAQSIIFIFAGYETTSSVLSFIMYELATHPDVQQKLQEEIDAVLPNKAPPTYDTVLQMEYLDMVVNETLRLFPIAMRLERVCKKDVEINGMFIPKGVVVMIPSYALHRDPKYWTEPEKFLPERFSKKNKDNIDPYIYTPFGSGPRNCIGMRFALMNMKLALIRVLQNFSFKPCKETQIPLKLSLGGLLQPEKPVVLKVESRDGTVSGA
# In short: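 20 nM human CYP3A4 with 25 uM Luciferin-PPXE (at KM) in 200 mM KPO4, preincubated 10 min with compound; NADPH regeneration started a 60 min RT reaction. Luciferin detected by luminescence, normalized to 57 uM ketoconazole as full inhibition.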
# [4] = Confirmation and Secondary Assay for Modulators of Hemoglobin Beta Chain Splicing at IVS2 654 locus (AID 910);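 further: per-well total GFP intensity by laser scanning cytometry after 2-day treatment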
# In short: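 HeLa cells stably carrying EGFP interrupted by mutant beta-globin IVS2-654 intron (CMV-driven) were treated with compound for 2 days at 37C; corrected splicing was scored as total peak GFP intensity per well (488 nm excitation, 500-520 nm emission).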
# [5] = Confirmation and Secondary Assay for Modulators of Hemoglobin Beta Chain Splicing at IVS2 705 locus (AID 930);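 further: HeLa cells stably expressing the EGFP-705 splicing reporter; GFP fluorescence per well restored by corrected splicing of the IVS2-705 intron in EGFP; series mostly up to about 46 µM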
# In short: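 Per-well GFP, captured at 1 x 8 µm resolution with 488 nm excitation, served as the read-out for HeLa EGFP-705 cells incubated 2 days with test compound versus DMSO.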
# [6] = qHTS Assay for Identification of Small Molecule Agonists for Thrombopoietin (TPO) Signaling Pathway (AID 917)
# In short: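 IL-3-dependent murine pro-B Ba/F3 cells, stably transfected with human TPO receptor and GpIIb-promoter luciferase, are incubated 24 hrs at 37 C with test compound and 26 pM TPO; luciferase signal is read after 10 min at room temperature.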
# [7] = target: Cytochrome P450 2C9 (Homo sapiens) (UniProt P11712); assay: qHTS Assay for Inhibitors and Substrates of Cytochrome P450 2C9 (AID 883); further: nearly all actives have a fitted effect of over 60% in size; further: potency means the concentration at half of the fitted maximal effect
# Cytochrome P450 2C9 (Homo sapiens), sequence (P11712 whole entry, looked up): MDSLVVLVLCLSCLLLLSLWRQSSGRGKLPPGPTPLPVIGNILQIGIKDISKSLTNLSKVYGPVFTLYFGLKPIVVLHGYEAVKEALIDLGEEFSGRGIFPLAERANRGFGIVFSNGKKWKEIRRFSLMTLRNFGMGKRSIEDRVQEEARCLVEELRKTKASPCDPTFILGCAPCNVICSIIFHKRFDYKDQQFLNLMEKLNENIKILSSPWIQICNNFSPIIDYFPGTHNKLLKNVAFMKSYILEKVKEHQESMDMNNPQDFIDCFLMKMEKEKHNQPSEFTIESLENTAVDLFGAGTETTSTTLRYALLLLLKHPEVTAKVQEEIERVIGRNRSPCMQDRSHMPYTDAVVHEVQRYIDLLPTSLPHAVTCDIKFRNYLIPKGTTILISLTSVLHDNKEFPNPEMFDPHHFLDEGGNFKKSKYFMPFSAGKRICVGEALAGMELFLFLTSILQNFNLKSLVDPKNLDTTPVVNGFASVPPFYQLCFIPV
# In short: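 CYP2C9 deoxyluciferin hydroxylation, 37C, 60 min with NADPH regeneration; 10nM enzyme, 100uM Luciferin-H (KM). Glo detection reagent stopped reaction; luminescence normalized to sulphaphenazole (57uM) full inhibition.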
# [8] = target: Cytochrome P450 2D6 (Homo sapiens) (UniProt P10635); assay: qHTS Assay for Inhibitors and Substrates of Cytochrome P450 2D6 (AID 891); further: nearly all actives have a fitted effect of over 60% in size; further: potency means the concentration at half of the fitted maximal effect
# Cytochrome P450 2D6 (Homo sapiens), sequence (P10635 whole entry, looked up): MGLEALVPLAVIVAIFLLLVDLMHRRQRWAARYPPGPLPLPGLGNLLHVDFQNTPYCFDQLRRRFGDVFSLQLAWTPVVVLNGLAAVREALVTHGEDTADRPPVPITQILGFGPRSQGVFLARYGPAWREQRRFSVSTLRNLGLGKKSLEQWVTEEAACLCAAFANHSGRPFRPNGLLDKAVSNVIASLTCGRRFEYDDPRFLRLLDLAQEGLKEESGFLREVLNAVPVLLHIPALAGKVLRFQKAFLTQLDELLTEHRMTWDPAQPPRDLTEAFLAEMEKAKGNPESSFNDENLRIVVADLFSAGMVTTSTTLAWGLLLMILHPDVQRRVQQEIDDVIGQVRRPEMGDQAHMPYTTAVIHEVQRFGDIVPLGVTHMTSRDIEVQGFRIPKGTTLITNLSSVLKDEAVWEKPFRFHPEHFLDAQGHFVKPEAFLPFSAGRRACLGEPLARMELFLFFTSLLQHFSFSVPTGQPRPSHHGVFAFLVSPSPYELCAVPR
# In short: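 Human CYP2D6 (5 nM) with 30 uM Luciferin-ME EGE (at Km) in 100 mM KPO4, compound preincubated 10 min, then NADPH regeneration system for 60 min at room temperature. Luciferin read by luminescence; normalized to 1.43 uM quinidine.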
# [9] = target: Cytochrome P450 2C19 (Homo sapiens) (UniProt P33261); assay: qHTS Assay for Inhibitors and Substrates of Cytochrome P450 2C19 (AID 899); further: nearly all actives have a fitted effect of over 60% in size; further: potency means the concentration at half of the fitted maximal effect
# Cytochrome P450 2C19 (Homo sapiens), sequence (P33261 whole entry, looked up): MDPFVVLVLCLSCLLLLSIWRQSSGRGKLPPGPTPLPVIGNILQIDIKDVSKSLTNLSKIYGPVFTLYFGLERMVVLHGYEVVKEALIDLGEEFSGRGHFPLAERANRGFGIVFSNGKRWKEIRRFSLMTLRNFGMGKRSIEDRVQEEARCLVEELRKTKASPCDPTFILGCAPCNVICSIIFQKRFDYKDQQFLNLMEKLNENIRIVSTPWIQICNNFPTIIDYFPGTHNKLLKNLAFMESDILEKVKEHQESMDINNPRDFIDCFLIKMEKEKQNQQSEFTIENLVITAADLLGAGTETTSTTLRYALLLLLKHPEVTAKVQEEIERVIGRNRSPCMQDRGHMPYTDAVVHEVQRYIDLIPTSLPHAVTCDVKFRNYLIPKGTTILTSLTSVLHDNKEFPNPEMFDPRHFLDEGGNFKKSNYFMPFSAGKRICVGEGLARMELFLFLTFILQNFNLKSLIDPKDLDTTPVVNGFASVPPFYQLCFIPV
# In short: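 In 50mM KPO4, the reaction held 5nM enzyme and KM-level (10uM) Luciferin-H EGE; it ran 60 min at 37C after NADPH regeneration and a 10 min compound preincubation. Luminescence values were scaled to 57uM ketoconazole as complete inhibition.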
# [10] = qHTS Assay for Identification of Small Molecule Antagonists for Thrombopoietin (TPO) Signaling Pathway (AID 918); conditions: TPO-dependent cell signaling reporter, antagonist mode; further: potency means the concentration at half of the fitted maximal effect; nearly all actives have a fitted effect of over 60% in size
# In short: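 Murine Ba/F3 cells expressing human TPO receptor and a Glycoprotein IIb promoter-luciferase reporter, IL-3-starved overnight, treated with compound plus TPO at EC50 (26 pM final). After 24 h at 37 C, luminescence read to detect inhibitors.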
# [11] = target: Cytochrome P450 3A4 (Homo sapiens) (UniProt P08684); assay: qHTS Assay for Activators of Cytochrome P450 3A4 (AID 885); further: nearly all actives have a fitted effect of over 65% in size
# In short: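 Human CYP3A4 (20 nM) with Luciferin-PPXE at 25 uM (its KM) in 200 mM KPO4; 10 min compound preincubation, then NADPH regeneration and 60 min reaction at RT. Luciferin read by luminescence; normalized to 57 uM ketoconazole full inhibition.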
# [12] = target: Muscarinic acetylcholine receptor M1 (Rattus norvegicus) (UniProt P08482); assay: qHTS Assay for Antagonists of Acetylcholine Muscarinic M1 Receptor: Kinetic Measurement of Intracellular Calcium Response (AID 943); further: nearly all actives have a fitted effect of over 75% in size; further: potency means the concentration at half of the fitted maximal effect
# Muscarinic acetylcholine receptor M1 (Rattus norvegicus), sequence (P08482 whole entry, looked up): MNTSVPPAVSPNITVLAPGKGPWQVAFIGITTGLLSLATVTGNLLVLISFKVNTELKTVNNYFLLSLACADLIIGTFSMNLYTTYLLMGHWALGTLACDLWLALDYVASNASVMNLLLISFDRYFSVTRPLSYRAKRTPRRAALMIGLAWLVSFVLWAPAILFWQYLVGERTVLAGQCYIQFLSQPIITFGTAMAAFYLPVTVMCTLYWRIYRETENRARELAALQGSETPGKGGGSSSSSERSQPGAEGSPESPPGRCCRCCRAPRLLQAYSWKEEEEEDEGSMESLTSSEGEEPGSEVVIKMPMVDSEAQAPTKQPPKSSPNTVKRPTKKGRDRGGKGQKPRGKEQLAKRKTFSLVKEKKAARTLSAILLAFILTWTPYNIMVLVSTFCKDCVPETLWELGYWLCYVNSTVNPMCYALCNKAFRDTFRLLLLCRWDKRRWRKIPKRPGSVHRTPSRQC
# In short: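 CHO cells expressing rat M1 receptor, Fluo-4 loaded, preincubated 10 min with compound, then stimulated with EC80 carbachol (100 nM final). Kinetic calcium fluorescence over 4 min; response taken as peak over basal signal.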
# [13] = target: Muscarinic acetylcholine receptor M1 (Rattus norvegicus) (UniProt P08482); assay: qHTS Assay for Antagonists of Acetylcholine Muscarinic M1 Receptor: Measurement of IP-One Response (AID 944); further: nearly all actives have a fitted effect of over 75% in size; further: potency means the concentration at half of the fitted maximal effect
# In short: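 CHO cells stably expressing rat M1, pretreated 10 min with compound, then stimulated 30 min with carbachol at EC80 (200 nM) in LiCl-containing buffer pH 7.4; IP1 accumulation read by HTRF competition (665/620 nm).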
# [14] = qHTS Assay for Identification of Small Molecule Agonists for Hypoxia Response Element Signaling Pathway (AID 914; active means well fitted activation curve with a large enough effect in the signal ratio, with a control signal flat, not every such curve was filed as active; the % refers to the signal ratio); conditions: ME-180 (cervical carcinoma) HRE-bla reporter, beta-lactamase ratio, CoCl2, 17 h; stronger effect = higher value
# In short: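 In Opti-MEM containing 0.5% dialyzed FBS and 10 mM HEPES, ME-180 HRE-bla cells received a compound titration and EC50 CoCl2. They were incubated 17 hours, then CCF4-loaded 2.5 hours at room temperature before ratio reading.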
smiles,measurement,setting,value
O=C1CC2(CCCC2)CC(=O)N1CCCCN1CCN(c2ncccn2)CC1,Potency,[1],inactive
same,Potency,[2],inactive
CCCNC(C)C(=O)Nc1ccccc1C (configuration not stated),outcome,[3],inactive
same,outcome,[4],inactive
same,outcome,[5],inactive
C[N+](C)(C)CCCCCCCCCC[N+](C)(C)C,Potency,[1],inactive
same,outcome,[6],inactive
C[C@H](CS)C(=O)N1CCC[C@H]1C(=O)O,Potency,[7],inactive
same,outcome,[3],inactive
same,Potency,[8],inactive
same,Potency,[9],inactive
same,Potency,[2],inactive
CCCN(CCC)C(=O)C(CCC(=O)O)NC(=O)c1ccccc1 (configuration not stated),outcome,[3],inactive
same,outcome,[4],inactive
same,outcome,[5],inactive
CCN(CC)CCNC(=O)c1cc(S(C)(=O)=O)ccc1OC,Potency,[7],inactive
same,outcome,[3],inactive
same,outcome,[4],inactive
same,outcome,[5],inactive
CNCCCN1c2ccccc2CCc2ccccc21,Potency,[1],inactive
same,outcome,[4],inactive
same,Potency,[10],12.6 µM (active)
same,outcome,[5],inactive
same,Potency,[2],inactive
CCN1CCc2nc(N)oc2CC1,Potency,[11],inactive
COc1ccc2c(c1OC)C(=O)O[C@@H]2[C@H]1c2c(cc3c(c2OC)OCO3)CCN1C,Potency,[7],0.126 µM (active)
same,Potency,[9],0.158 µM (active)
CC(C)NNC(=O)c1ccncc1,outcome,[3],inactive
same,outcome,[4],inactive
same,outcome,[5],inactive
same,Potency,[2],inactive
COCC(=O)O[C@]1(CCN(C)CCCc2nc3ccccc3[nH]2)CCc2cc(F)ccc2[C@@H]1C(C)C,Potency,[10],12.6 µM (active)
same,Potency,[2],inactive
O=C(CCNNC(=O)c1ccncc1)NCc1ccccc1,Potency,[11],inactive
same,Potency,[9],inactive
same,Potency,[12],inactive
same,Potency,[13],inactive
same,Potency,[2],inactive
O=C1NCN(c2ccccc2)C12CCN(CCCC(c1ccc(F)cc1)c1ccc(F)cc1)CC2,Potency,[11],inactive
same,Potency,[8],1.58 µM (active)
same,Potency,[10],12.6 µM (active)
same,Potency,[2],inactive
C[C@]12CCC(=O)C=C1CC[C@@H]1[C@@H]2C(=O)C[C@@]2(C)[C@H]1CC[C@]2(O)C(=O)CO,Potency,[11],inactive
same,outcome,[6],inactive
CCN(CC)CCOCCOC(=O)C1(c2ccccc2)CCCC1,outcome,[4],inactive
same,outcome,[6],inactive
same,outcome,[5],inactive
same,Potency,[2],inactive
CCCCCCCC/C=C\CCCCCCCC(=O)NCc1ccc(O)c(OC)c1,Potency,[11],inactive
same,Potency,[8],3.16 µM (active)
COCCCC/C(=N\OCCN)c1ccc(C(F)(F)F)cc1,activation,[14],24.7% (inactive)
COC(=O)[C@@H](N)Cc1ccc(O)c(O)c1,Potency,[11],inactive
same,Potency,[12],inactive
same,Potency,[2],inactive
C[C@]12CCC(=O)C=C1CC[C@@H]1[C@@H]2CC[C@@]2(C)[C@H]1CC[C@]2(O)C(=O)CO,outcome,[6],inactive
O=C(O)CP(=O)(O)O,activation,[14],5.52% (inactive) and -2.23% (inactive)
same,Potency,[12],inactive
same,Potency,[13],inactive
Cc1ccc(/C(=C\CN2CCCC2)c2ccccn2)cc1,outcome,[4],inactive
same,outcome,[5],inactive
OC(CCN1CCCCC1)(c1ccccc1)C1CCCCC1 (configuration not stated),outcome,[4],inactive
same,outcome,[5],inactive
N[C@@H](COP(=O)(O)O)C(=O)O,Potency,[11],inactive
same,Potency,[9],inactive
same,Potency,[12],inactive
same,Potency,[13],inactive
CCN(CC)CC(=O)Nc1c(C)cccc1C,outcome,[4],inactive
same,outcome,[5],inactive
same,Potency,[2],inactive
CC(C)(C)NCC(O)c1cc(O)cc(O)c1 (configuration not stated),outcome,[4],inactive
same,outcome,[5],inactive
COCCc1ccc(OCC(O)CNC(C)C)cc1 (configuration not stated),outcome,[4],inactive
same,outcome,[5],inactive
c1ccc2c(c1)CCCC2C1=NCCN1 (configuration not stated),outcome,[4],inactive
same,outcome,[5],inactive
CC(N=C(NC#N)Nc1ccncc1)C(C)(C)C (configuration not stated),outcome,[4],inactive
same,outcome,[5],inactive
CN(C)CCCN1c2ccccc2Sc2ccc(C(F)(F)F)cc21,Potency,[8],794 nM (active) and 398 nM (active)
same,outcome,[4],inactive
same,activation,[14],12.9% (inactive)
same,outcome,[5],inactive
same,Potency,[12],158 nM (active)
same,Potency,[13],1 µM (active)
same,Potency,[2],inactive
CCc1c(C)[nH]c2c1C(=O)C(CN1CCOCC1)CC2 (configuration not stated),Potency,[13],inactive
CCNC(=O)N1CCN(CCCC(c2ccc(F)cc2)c2ccc(F)cc2)CC1,outcome,[6],inactive
same,Potency,[13],17.8 µM (active)
CCOC(=O)c1cnc2c(cnn2CC)c1NN=C(C)C,Potency,[11],inactive
same,Potency,[12],inactive
CCCCNc1c(C(=O)OCC)c(C)nc2c1cnn2CC,Potency,[11],inactive
same,Potency,[8],inactive and 199 nM (active)
same,Potency,[13],inactive
OCCN1CCN(CCCN2c3ccccc3C=Cc3ccccc32)CC1,Potency,[11],inactive
same,Potency,[12],3.16 µM (active) and 3.55 µM (active)
same,Potency,[13],3.55 µM (active) and 4.47 µM (active)
C[C@]12C=CC(=O)C=C1CC[C@H]1[C@@H]3C[C@@H](O)[C@](O)(C(=O)CO)[C@@]3(C)C[C@H](O)[C@@]12F,Potency,[11],inactive
same,outcome,[6],inactive
CSc1ccc(C(=O)c2[nH]c(=O)[nH]c2C)cc1,outcome,[6],inactive
same,Potency,[2],inactive
CN(C)CCOC(=O)COc1ccc(Cl)cc1,Potency,[11],inactive
same,Potency,[9],inactive
same,outcome,[4],inactive
same,outcome,[5],inactive
same,Potency,[12],inactive
same,Potency,[13],inactive
same,Potency,[2],inactive
CC(=O)OCC1=C(C(=O)O)N2C(=O)[C@@H](NC(=O)Cc3cccs3)[C@H]2SC1,activation,[14],-3.15% (inactive)
